The list is not random: actives were taken first. Their share in the collection is about 3.2%.
CDK5 inh = blocks human CDK5/p35 kinase activity. Q00535+Q15078. Recombinant CDK5/p35, ADP-Glo luminescence, 60 min. inhibition, % at 10 µM. 330,000 compounds, 0.01% hits;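 active = highest replicate inhibition of at least 50% and at least 75% of replicates reaching 50%; inconclusive = only one of the two criteria met; inactive = both criteria failed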;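 note: plate controls were DMSO neutral control for no effect and GW8510 at 10 µM for full effect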
dFosB activator = enhances mouse delta FosB homodimer DNA binding. 340,000 compounds, 0.99% hits. AID 493131. activation, % at 25 µM. P13346. purified delta FosB, TAMRA-CDK5 oligo fluorescence polarization; percent of positive-control signal above neutral wells;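 active = mean activation above about 17%, with every replicate also reaching it, limit read from the data, passing the limit was not always enough; inconclusive = only one of the two conditions met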
SMARCA2 activ = increases SMARCA2 function in MMTV reporter cells. MG213 cells, MMTV-luciferase reporter, dexamethasone, overnight. activation, % at 9.1 µM. 370,000 compounds, 1% hits; in the data active = activation above about 7.8%;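 note: 0% = vehicle wells and 100% = reference activator wells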
Dyrk1A ADPGlo = blocks rat Dyrk1A kinase activity; inhibition, % at 12.5 µM; ADP-Glo luminescence, NFATc1 peptide; 310,000 compounds, 0.43% hits; in the data active = inhibition above about 50%;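 note: plate controls were vehicle with enzyme for no effect and no enzyme for full effect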
esBAF inh = inhibitors of esBAF chromatin remodeling in mouse ES cells; Bmi1-luciferase knock-in reporter, 24 h; 100% = twice the neutral-well signal; reporter increase, % at 12.5 µM; 350,000 compounds, 2% hits; AID 602393; in the data active = activation above about 40%; inconclusive = no clear call, values can overlap the other calls;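 note: 0% = median of the plate's neutral control wells and 100% = double that signal; a rise in the Bmi1 reporter signal indicates esBAF inhibition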
Rtt109 HAT inh = C. albicans Rtt109 histone acetyltransferase inhibition; 330,000 compounds, 0.16% hits; purified Rtt109/Vps75, ThioGlo CoA-SH fluorescence, 4 h; inhibition, % at 34.9 µM;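 active = inhibition of at least 50% in every replicate; inconclusive = best replicate reaches 50% inhibition but some replicates fall short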
Target sequence (Q5AAJ8 whole entry, looked up): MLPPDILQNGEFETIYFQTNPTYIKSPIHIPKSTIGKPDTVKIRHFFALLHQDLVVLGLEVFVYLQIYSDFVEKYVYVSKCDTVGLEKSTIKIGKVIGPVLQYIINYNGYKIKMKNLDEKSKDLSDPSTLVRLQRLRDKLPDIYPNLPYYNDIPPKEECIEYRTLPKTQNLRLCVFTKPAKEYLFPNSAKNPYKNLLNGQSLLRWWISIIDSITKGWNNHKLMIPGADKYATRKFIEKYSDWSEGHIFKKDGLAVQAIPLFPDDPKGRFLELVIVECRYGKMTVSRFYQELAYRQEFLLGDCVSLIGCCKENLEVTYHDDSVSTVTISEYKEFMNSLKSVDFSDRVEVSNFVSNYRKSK
Ring1 derepress = de-represses Ring1 in mouse ESCs, confirming esBAF inhibition | shares compounds with esBAF inh | mouse ESC E14, Ring1 mRNA RT-qPCR fold change | fold change at 33 µM | 550 tested, under 10 active;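 active = Ring1 gene expression raised more than 2-fold over untreated cells in both replicates at either tested dose; inconclusive = only one replicate above 2-fold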;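 note: Ring1 transcript normalised to actin housekeeping signal by TaqMan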
Fgf4 repress = confirmation of esBAF inhibitors: Fgf4 repression in mouse ESCs. Fgf4 expression fold change at 33 µM. shares compounds with esBAF inh. 550 compounds, 4% hits. AID 743177. mouse ESC E14, Fgf4 mRNA qPCR fold change; active compounds read low;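 active = Fgf4 expression under 0.8 fold of control in both repeat measurements at one or both tested doses; inconclusive = under 0.8 fold in just a single repeat measurement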;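 note: Fgf4 transcript normalised to actin in duplex TaqMan qPCR; cells exposed to compound for 24 h before lysis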
Bmi1 derepress = de-represses Bmi1 in mouse ESCs, confirming esBAF inhibition. shares compounds with esBAF inh. mouse ESE14 ES cells, Bmi1 mRNA qPCR fold; active compounds read high. fold change at 33 µM. 550 tested, under 10 active. AID 743180;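 active = Bmi1 expression fold change above 6 at either tested concentration, seen in replicate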;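 note: higher fold means more Bmi1 de-repression and stronger esBAF inhibition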
A549 cytotox = kills or reduces viability of A549 cells. A549 cytotoxicity, plate reader. 550 tested, under 10 active. shares compounds with esBAF inh. cell viability change % (negative = cytotoxic), % at 25 µM, hits read low; call rule not given here
HepG2 cytotox SP = HepG2 cell cytotoxicity at single point; 550 compounds, 4% hits; plate reader; active compounds read low; activity change, negative = inhibition, % at 25 µM; shares compounds with esBAF inh; in the data active = activity change below about -50%
HEK293 cytotox SP = kills or reduces viability of HEK293 cells; shares compounds with esBAF inh; HEK293 cytotoxicity, plate reader; activity change, negative = inhibition, % at 25 µM, hits read low; 550 compounds, 3% hits; AID 743190; in the data active = activity change below about -38%, passing the limit was not always enough
The depositor's hits bear a star; u = inconclusive; x = not tested or not shown.

SMILES	CDK5 inh	dFosB activator	SMARCA2 activ	Dyrk1A ADPGlo	esBAF inh	Rtt109 HAT inh	Ring1 derepress	Fgf4 repress	Bmi1 derepress	A549 cytotox	HepG2 cytotox SP	HEK293 cytotox SP
CO[C@H]1CN(C)C(=O)c2ccc(NC(=O)c3cccc(F)c3)cc2OC[C@@H](C)N(C)C[C@@H]1C	x	x	x	x	1	x	x	x	x	x	x	x
Cn1c(SCC#N)nnc1-c1ccc2c(c1)OCO2	0	3	-3	3	-3	-9	x	x	x	x	x	x
C=CCNc1nc(NCc2ccc(NC(C)=O)cc2)c2sc(-c3ccccc3)cc2n1	x	x	-1	x	66*	x	x	x	x	-69*	-88*	-121*
O=C(c1csc(Nc2ccccc2Cl)n1)N1CCCC1	-2	5	2	7	54*	-2	1.1	0.93	1.1	3	-35	-2
O=C(CC(=O)c1ccccc1)Nc1ccccc1	3	9	6	1	76*	-4	1.2	0.91	1.4	-2	-19	-3
C/C=C/c1cnc2c(c1)C(=O)N([C@@H](C)CO)C[C@H](C)[C@@H](CN(C)C(=O)Nc1ccc(OC)cc1)O2	x	x	x	x	-1	x	x	x	x	x	x	x
C=CCNc1oc(-c2ccc(OC)cc2)nc1C#N	-1	-2	0	1	79*	3	0.95	0.92	1.4	-2	10	-12
COc1ccc(/C=C2\SC(=O)N(CC(=O)Nc3ccccc3O)C2=O)cc1OC	1	3	1	-2	-5	0	x	x	x	x	x	x
CCN(CC)C(=O)Oc1ccc2c(=O)c(-c3ccc(OC)cc3)coc2c1	-1	-8	0	-3	61*	0	1.1	0.83	1.6	-6	2	-6
Cc1ccc(NC(=O)Nc2cccc(C)n2)c(C)c1	-1	2	3	-6	56*	-14	1.1	0.84	1.4	-1	-26	10
O=C(Nc1ccc2c(c1)OCO2)c1cnc(Cl)c(Cl)c1	2	13	5	-6	54*	-1	0.97	1.1	1	5	-9	-2
NC(=O)c1ccc(NC(=O)Cn2c(=O)n(-c3ccccc3)c(=O)c3oc4ccccc4c32)cc1	-1	3	0	-5	x	-2	x	x	x	x	x	x
O=C(Cc1ccccc1)N/N=C/c1ccccc1OCc1ccc(Cl)cc1	2	3	1	4	101*	-6	1.2	u	2.7	-17	10	-14
Oc1ccccc1C=NN1CCCCCC1	1	1	-1	0	77*	-6	1.2	0.81	1.4	-4	20	2
C[C@H]1CN([C@@H](C)CO)C(=O)Cc2cc(NC(=O)C3CC3)ccc2O[C@H]1CN(C)S(=O)(=O)c1ccc(F)cc1	x	x	x	x	2	x	x	x	x	x	x	x
C[C@@H]1CCCCO[C@H](CN(C)Cc2ccc(Cl)c(Cl)c2)[C@@H](C)CN([C@H](C)CO)C(=O)c2cc(NC(=O)Nc3cccc4ccccc34)ccc2O1	x	x	x	x	-6	x	x	x	x	x	x	x
COc1cc2c(C(=O)N3CCN(C)CC3)c(C)n(-c3ccccc3)c2cc1Br	2	1	0	1	-1	9	x	x	x	x	x	x
Cc1ccc(OCC(=O)NNC(=O)CCC(=O)NCc2ccccc2)cc1	-1	6	1	6	-6	-3	x	x	x	x	x	x
Oc1[nH]c2ccccc2c1/C=N/c1nccs1	3	7	4	4	71*	3	1.4	1	1.7	0	-40	-11
CCn1cnc2cc(NCc3ccc(OC)cc3)ccc21	-1	-7	0	2	56*	7	1	u	1.2	-5	-32	-9
COc1ccc(-c2cc(C(=O)NCc3ccccc3)no2)cc1OC	-2	-8	-1	-7	-8	1	x	x	x	x	x	x
Cc1ccc(S(=O)(=O)Nc2ccc3c(c2)C(=O)N([C@H](C)CO)C[C@H](C)[C@@H](CN(C)C(=O)c2ccncc2)OCCCC[C@H](C)O3)cc1	x	x	x	x	0	x	x	x	x	x	x	x
Cc1cc(C(=O)Nc2sc(C)c(-c3ccc(F)cc3)c2C(N)=O)no1	0	7	5	9	78*	1	1	0.97	1.4	7	-17	-3
CCC(=O)Nc1ccc2c(c1)OC[C@H](C)N(C(=O)CC1CC1)C[C@@H](C)[C@@H](OC)CN(C)C2=O	x	x	x	x	0	x	x	x	x	x	x	x
COc1ccc(-c2csc(C(O)c3ccc(OC)cc3)n2)cc1 (configuration not stated)	x	x	-7	x	6	x	x	x	x	x	x	x
Cc1ccc(S(=O)(=O)Nc2ccc3c(c2)C(=O)N([C@H](C)CO)C[C@@H](C)[C@H](CN(C)C(=O)NC2CCCCC2)OCCCC[C@@H](C)O3)cc1	x	x	x	x	3	x	x	x	x	x	x	x
COc1ccc(-c2cc(C(=O)N3CCN(c4ccccc4O)CC3)c3ccccc3n2)cc1	0	3	4	-2	64*	-2	0.96	0.92	1.3	-11	-44	-27
N#Cc1ccc(-c2cn3c(n2)SCC3)cc1	2	-2	4	1	61*	6	0.91	0.86	1.4	-6	-8	-11
CC(=O)Nc1cc2c3c(cccc3c1)-c1ccccc1-2	3	1	0	-3	70*	-24	1.3	u	1.5	-5	27	-7

High-throughput results as filed in PubChem.
